Screening data as filed in PubChem.
KB-V1 MDR tox = kills drug-selected multidrug resistant KB-V1 cells. Potency, µM (top dose mostly 46.1 µM), most hits filed as cytotoxic. AID 1347076. KB-V1 MDR cells viability, CellTiter-Glo, 72 h. 400,000 compounds, 3.4% hits; further: on the % scale 0 is the no-effect control and ±100 the full control effect; nearly all actives have a fitted effect of over 60% in size
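Cells of the MDR subline KB-V1 are plated, dosed with compound at multiple concentrations, and incubated 72 h at 37 degrees C; CellTiter-Glo is then added and luminescence read after 10 min.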
HT1080 IDH1KD tx = toxicity to HT-1080 IDH1 knockdown cells (counter line). 360,000 compounds, 2% hits. HT-1080 IDH1 knockdown viability, ATP luminescence, 48 h. AID 686971. Potency, µM (top dose mostly 46.1 µM), inactives show at the top dose activity, negative = toxicity, actives largely listed as cytotoxic;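 further: 0% = DMSO wells and -100% = cell-free medium wells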
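Knockdown cells (IDH1KD HT-1080) received compounds 2 h after plating at 750 cells/well and were kept 48 h at 37 °C in 5% FBS RPMI. A CellTiter-Glo luminescence read gave % activity for curve fitting.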
HT1080-NT tox = kills 2HG-producing HT-1080-NT fibrosarcoma cells | HT-1080-NT fibrosarcoma viability, CellTiter-Glo ATP luminescence, 48 h | Potency, µM (doses to about 46.1 µM), for the others: at the top dose activity, negative = less viability, hits mostly cytotoxic | 360,000 compounds, 1.6% hits | AID 686970;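 further: NT is the 2HG producing partner of a matched IDH1 knockdown line; 0% = DMSO-treated cells and -100% = media-only wells without cells; nearly all actives have a fitted effect of over 55% in size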
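Luminescent CellTiter-Glo readout after 48 hours of compound exposure at 37 degrees C defined viability of HT-1080-NT cells. Activity was normalized to DMSO wells and cell-free media wells; concentration-response curves were fitted and assigned curve classes.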
MCF10A rerep = induces DNA re-replication in MCF 10a normal breast cells | MCF 10A DNA re-replication, Hoechst nuclear intensity, 48 h | Potency, µM (highest dose often 46.1 µM), for the others: at the top dose activity, positive = re-replication, actives largely listed as activators | 350,000 compounds, 2.9% hits; further: % of control where 0% means no effect; nearly all actives have a fitted effect of over 50% in size
KB-3-1 cytotox = KB-3-1 parental cell cytotoxicity. KB-3-1 viability, CellTiter-Glo ATP luminescence, 72 h. Potency, µM (top dose mostly 46.1 µM), usual class: cytotoxic. 400,000 compounds, 1.4% hits; further: on the % scale 0 is the no-effect control and ±100 the full control effect; nearly all actives have a fitted effect of over 60% in size
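Screening of KB-3-1 cells (DMEM, 10% FBS, phenol-red free) ran from lowest to highest compound concentration; after 72 h at 37 °C viability was read luminescently and curves fitted.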
SW480 rereplic = DNA re-replication induction in SW480 cells. SW480 DNA re-replication, Hoechst DNA content imaging, 48 h. Potency, µM (series often up to 46.1 µM), for the others: top-dose re-replication activation, hits mostly activators. 340,000 compounds, 1.8% hits. AID 624297; further: % of control where 0% means no effect; nearly all actives have a fitted effect of over 55% in size
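Compounds, transferred as 23 nL by pin tool, were incubated with cells for 48 hr; DNA content per nucleus was then quantified by Hoechst staining and fluorescence plate imaging.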
Active calls of the source: *; i = inactive; ? = inconclusive; . = no result shown; [ ] = dose if it differs, or a comment. An excerpt weighted towards active compounds, which were near 7.9% of everything screened. The call rests on the fitted dose curve; in most records, active means well fitted curve in the direction sought with a large enough effect; inconclusive means small, poorly fitted or top-dose-only effect, or another doubt; inactive means no such curve, though single readings can be large; an effect the other way counts as inactive or inconclusive. Potency means the concentration at half of the fitted maximal effect.

SMILES	KB-V1 MDR tox	HT1080 IDH1KD tx	HT1080-NT tox	MCF10A rerep	KB-3-1 cytotox	SW480 rereplic
CCOc1ncccc1C(=O)OCc1c(F)cccc1Cl	i	1%	-3%	-8%	i	-7%
COc1ccccc1NS(=O)(=O)c1cccc(C(=O)N/N=C/c2ccc3c(c2)OCCO3)c1	?	2%	8%	7%	i	0%
Cc1ccc(NC(=S)Nc2c(C)n(C)n(-c3ccccc3)c2=O)cc1	i	21%	15%	16%	i	-6%
Cc1cccc(C2=NN(c3ccccc3)[C@@H](C(=O)N3CCOC3=O)[C@@H]2c2ccc(F)cc2)c1	i	-18%	-9%	?	i	?
OC(CN1CCOCC1)Cn1c(-c2cccc(Cl)c2)nc2ccccc21 (stereo not given)	?	4%	1%	11%	i	0%
Cc1cccc(C)c1Cn1c(C)c(C(=O)NCc2ccc([N+](=O)[O-])cc2)sc1=O	2.6µM*	?	?	.	?	.
CCN(CC)S(=O)(=O)c1ccc(OC)c(N)c1	?	2%	14%	-4%	i	-12%
O=C(c1csc(Nc2ccccc2Cl)n1)N1CCCC1	21µM*	9%	-1%	-2%	i	-1%
Cc1[nH]cnc1C(=O)N/N=C/c1c(Cl)cccc1Cl	21µM*	?	?	4%	16µM*	0%
Cc1nn(Cc2ccccc2)c(C)c1NC(=O)Cn1nc([N+](=O)[O-])c(Cl)c1C	i	?	0%	1%	i	-3%
COC(=O)c1cc(=O)n2c(sc3ccccc32)c1C#N	i	16%	-7%	21µM*	i	23µM*
CSc1nnc2c(n1)OC(c1cccn1C)N(C(C)=O)c1ccccc1-2 (stereo not given)	i	-2%	-2%	3%	i	2%
Cc1cc(S(=O)(=O)N2CCOCC2)ccc1OCC(=O)NCC1CCCO1 (stereo not given)	i	-1%	-9%	-4%	i	0%
O=C1NC(c2ccc(Br)cc2)Oc2ccccc21 (stereo not given)	i	0%	-2%	-1%	i	-5%
CCOC(=O)c1ccccc1NC(=O)CSc1cccc[n+]1[O-]	i	9%	1%	0%	i	2%
Nc1nc2ccccc2n1C(=O)c1ccccc1	?	?	?	6%	i	27%
COc1cc(OC)c(OC)cc1/C=C1\CC(C)C/C(=C\c2cc(OC)c(OC)cc2OC)C1=O (stereo not given)	i	?	?	16µM*	?	?
Cc1ccc2cc(CN(Cc3nnnn3C3CCCC3)C3CCCCC3)c(=O)[nH]c2c1C	i	11%	4%	-6%	i	-5%
c1ccc2c(Nc3ccc(N4CCOCC4)cc3)nc(N3CCOCC3)nc2c1	?	?	?	?	i	?
COc1ccc(C)cc1NC(=O)CCN1CCN(c2ccccc2)CC1	i	2%	11%	6%	i	-5%
Cc1ccc2nc(SCc3ccc([N+](=O)[O-])cc3)nc(C)c2c1	i	6%	13%	10%	?	-3%
COc1ccc(CNC(=O)c2ccc[nH]2)cc1	i	20%	18%	0%	?	0%
COC(=O)c1cn(C(=O)c2cc(C)cc(C)c2)c2ccccc12	i	0%	8%	14%	i	-2%
NS(=O)(=O)c1ccc(N2N=C(c3ccccc3)CC2c2ccc(F)cc2)cc1 (stereo not given)	?	-20%	-4%	21µM*	i	21µM*
O=C(Cc1csc(Nc2nc(=S)[nH]c3ccccc23)n1)N1CCN(c2cccc(C(F)(F)F)c2)CC1	23µM*	-1%	-10%	?	13µM*	9%
SMILES	KB-V1 MDR tox	HT1080 IDH1KD tx	HT1080-NT tox	MCF10A rerep	KB-3-1 cytotox	SW480 rereplic
Cc1ccc(C)c(N2CCN(C(=O)Cn3c(=O)[nH]c4ccsc4c3=O)CC2)c1	21µM*	-1%	1%	9%	i	-1%
Nc1nc2cc3ccccc3cc2[nH]c1=O	3.7µM*	-5%	0%	5%	6.5µM*	6%
O=C1c2ccccc2C(=O)N1CC#CCN1CCN(C2CCCCC2)CC1	i	-2%	-2%	3%	i	-5%
CC(C)NC(=O)CSc1nc2[nH]ncc2c(=O)[nH]1	i	6%	3%	-1%	i	-18%
Cc1ccc(-c2csc(NC(=S)NC(=O)/C=C/c3ccco3)n2)cc1	3.3µM*	7.9µM*	7.1µM*	1.6µM*	5.8µM*	29%
Cc1ccc(Cl)cc1N1CCN(CCCNC(=O)C2COc3ccccc3C2)CC1 (stereo not given)	i	.	.	.	21µM*	.
COc1cccc(CN(C)C[C@H]2OCc3cnnn3CCCC(=O)N([C@@H](C)CO)C[C@@H]2C)c1	i	13%	8%	.	i	.
Cc1ccc(NC(=O)C(=O)NN)cc1	i	3%	-4%	0%	i	3%
COc1ccc(C2Nc3ccccc3C(=O)N2c2ccccc2)cc1CN1CCOCC1 (stereo not given)	?	13%	11%	5%	i	3%
CNc1nc(NCC2CCCCC2)c2sccc2n1	i	23µM*	23µM*	.	i	.
COc1ccc(C=CC(=O)c2ccc(OC)c(OC)c2O)cc1OC	?	26µM*	?	?	i	?
Cc1c(Cl)c([N+](=O)[O-])nn1CCCC(=O)Nc1cccnc1	?	-3%	0%	2%	i	1%
O=C(NCc1cccs1)c1nc2c(nnn2Cc2ccc(F)cc2)c(=O)[nH]1	23µM*	?	-22%	-5%	i	-1%
NC(N)=N/N=C/c1ccc(OCc2ccc(Cl)cc2)cc1	21µM*	?	16µM*	1%	i	-3%
